Bioassay records from PubChem.
RORg inh – inhibitors of mouse ROR gamma transcriptional activity; Drosophila S2 Gal4-RORgamma UAS-luciferase reporter, 20 h; Potency, µM (series often up to 53.6 µM), for the others: top-dose activity change, negative = inhibition, most hits filed as inhibitors; 310,000 compounds, 5.4% hits; note: potency is the fitted concentration of half-maximal effect; % is set by controls: 0 for no effect and ±100 for the full control effect; nearly all actives have a fitted effect of over 60% in size
Target sequence (P51450 whole entry, looked up, the tested form may be a part): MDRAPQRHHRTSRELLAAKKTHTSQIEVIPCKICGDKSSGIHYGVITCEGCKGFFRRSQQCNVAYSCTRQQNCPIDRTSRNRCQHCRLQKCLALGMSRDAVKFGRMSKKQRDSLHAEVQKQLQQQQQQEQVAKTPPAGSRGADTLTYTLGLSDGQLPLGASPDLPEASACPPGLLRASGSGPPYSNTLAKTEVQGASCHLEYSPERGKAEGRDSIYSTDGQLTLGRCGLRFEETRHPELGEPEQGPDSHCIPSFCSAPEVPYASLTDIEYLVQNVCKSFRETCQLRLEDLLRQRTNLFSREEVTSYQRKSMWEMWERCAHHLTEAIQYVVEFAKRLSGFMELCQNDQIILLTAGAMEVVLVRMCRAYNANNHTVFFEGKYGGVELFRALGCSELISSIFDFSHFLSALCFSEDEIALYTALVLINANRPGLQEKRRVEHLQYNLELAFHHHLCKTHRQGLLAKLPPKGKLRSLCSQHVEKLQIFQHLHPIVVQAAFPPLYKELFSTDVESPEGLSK
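Luminescence from a UAS-regulated Photinus luciferase reporter in stably transfected Drosophila Schneider cells is measured; decreased signal marks ROR gamma inhibition. Fusion expression is induced by 700 uM copper sulfate for 20 hr.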
VP16 counter – counter-screen for ROR gamma inhibitors: Gal4-VP16 reporter; Drosophila S2 Gal4-VP16 UAS-luciferase, luminescence, 20 h; Potency, µM (top dose mostly 53.6 µM), for inactives: at the top dose activity, negative = inhibition, usual class: inhibitors; 310,000 compounds, 3.5% hits; AID 2546;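 note: Gal4-VP16 expression switched on by copper sulfate through the metallothionein promoter; potency is the fitted concentration of half-maximal effect; % is set by controls: 0 for no effect and ±100 for the full control effect; nearly all actives have a fitted effect of over 50% in size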
CtBP-E1A inh – inhibitors of CtBP/E1A interaction | AlphaScreen GST-E1A/His-CtBP binding, 1536-well; hits give low values | activity change, % (concentration not given with the values) | 340,000 compounds, 0.49% hits; in the data active = activity change below about -65%; inconclusive = mostly about -30% to -63%; note: % is set by controls: 0 for no effect and ±100 for the full control effect
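In 5 uL wells, 23 nL compound meets equimolar GST-E1A and His-CtBP (5X stock 125 nM each) for 2 h, 37 °C. Beads (5X, 50 ug/mL) then 1 h, 37 °C, dark.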
p53 reactivator – mutant p53 re-activation in reporter cells. 320,000 compounds, 0.063% hits. H1299 p53-A138V BP100-luciferase reporter, luminescence, 24 h. Potency, µM (doses to about 92.2 µM), without a hit: at the top dose activity change, positive = activation, most hits filed as activators; note: potency is the fitted concentration of half-maximal effect; % of control where 0% means no effect; nearly all actives have a fitted effect of over 45% in size
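p53-null H1299 cells stably carrying temperature-sensitive p53-A138V and a BP100-luciferase reporter were pinned with compounds (4-point, 1:5 series) and held 24 hrs at 37 deg C. Luminescence was read 10 min after detection reagent.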
Six1-Eya2 blk – Six1/Eya2 interaction inhibition; AlphaScreen GST-Six1/His-Eya2 binding, biochemical; hits give low values; activity change, % (no concentration beside the values); 360,000 compounds, 0.56% hits; AID 651725; in the data active = activity change below about -65%; inconclusive = mostly about -30% to -63%; note: % is set by controls: 0 for no effect and ±100 for the full control effect
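GST-Six1 + His-Eya2 (5X stock: 250/500 nM); Tris pH 8.0, 300 mM NaCl, 0.05% BSA, 0.02% Tween 20; GSH donor/Ni acceptor beads; 1 h 37 °C dark; AlphaScreen readout.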
Starred values were filed as active, the others as inactive; ? = inconclusive; / = no result given; [ ] = dose if it differs, or a comment. An excerpt weighted towards active compounds, which were near 5.4% of everything screened. Unless noted, calls come from the whole dose curve; as a rule, active = well fitted curve in the direction sought with a large enough effect; inconclusive = small, poorly fitted or top-dose-only effect, or another doubt; inactive = no such curve, though single readings can be large; an effect the other way counts as inactive or inconclusive.

SMILES	RORg inh	VP16 counter	CtBP-E1A inh	p53 reactivator	Six1-Eya2 blk
O=C(N/N=C/c1ccccc1F)c1cccc(NC(=O)c2ccccc2Cl)c1	16%	-4%	-15	5%	-12
CCC1=NN(C(=O)Cc2ccc(OC)c(OC)c2)C(O)(C(F)(F)F)C1 (stereo unspecified)	16µM*	?	5	0%	12
COCCNc1nc(NCc2ccc(NC(C)=O)cc2)c2sc(-c3ccccc3)cc2n1	/	/	-15	/	-12
COc1ccc(-c2c(C3C4C=CCCC4(C)C(=O)N3Cc3ccccc3)ccc3ccccc23)cc1OC (stereo unspecified)	-10%	-4%	/	/	/
O=C(NNc1nc2cc3c(cc2s1)OCO3)c1ccc(F)cc1	1.3µM*	?	-15	?	0
COc1c(Br)cc(Br)cc1/C=N/NC(=O)c1cccnc1	?	?	-2	/	-8
COc1ccc(C(=O)Nc2ccc(NC(=O)c3ccccn3)cn2)cc1	4%	8%	-3	7%	-27
Oc1ccc(/C=N/Nc2ncc(Cl)cc2Cl)cc1	?	6%	-7	11%	-9
O=C(Nc1nnc(C2=COCCO2)o1)c1ccc(Br)cc1	0.79µM*	0.5µM*	/	-27%	/
COC(=O)c1ccc(/C=C/C(=O)OCC(=O)Nc2sccc2C(N)=O)cc1	/	/	-69*	0%	?
O=C(N/N=C/c1ccc([N+](=O)[O-])s1)C(O)c1ccccc1 (stereo unspecified)	18%	?	-7	?	7
CCC1(CC)N=C(c2ccccc2)C(=S)N1	3.5µM*	11µM*	/	-1%	1
c1ccc(-c2n[nH]c3c2oc2ccccc23)cc1	-41%	-22%	/	/	/
COc1ccc(NC(=S)Nc2cnc3ccccc3c2)c(OC)c1	11µM*	-8%	/	-9%	1
O=C(CSC(=S)N1CCOCC1)Nc1nc(-c2ccccc2)c(-c2ccccc2)o1	11µM*	?	3	1%	-5
COc1cc(OC)cc(C(=O)OCC(=O)NCc2ccc3c(c2)OCO3)c1	3%	0%	-14	?	2
CCOC(=O)N(C)c1c(CC)nc2c(OCc3ccccc3)cccn12	/	/	1	/	1
CCc1cc2c(SCc3nc4sc(C(C)=O)c(C)c4c(=O)[nH]3)ncnc2s1	10µM*	?	-5	-3%	-9
Fc1ccccc1-c1cc2ccccc2cn1	/	/	12	?	12
COc1cccc(CSc2ccc(S(=O)(=O)N3CCOCC3)cc2C(=O)NCC2CCCO2)c1OC (stereo unspecified)	19%	18%	-8	0%	6
CCOc1ccc(NC(=O)n2ncc3c(C)cccc32)cc1	0.45µM*	1.1µM*	-5	?	-2
Cc1nn(-c2cc(C)c3ccccc3n2)c2c1CCC2	2.2µM*	?	1	7%	4
CCN(CC(=O)Nc1ccccc1C(F)(F)F)C(=O)c1ccccc1OCc1ccc(F)cc1	/	/	-3	/	2
c1cncc(CNc2ncncc2-c2ccc3c(c2)OCO3)c1	3%	8%	/	/	/
O=C(/C=C/c1ccccc1)c1ccc(O)cc1	11µM*	?	/	/	/
SMILES	RORg inh	VP16 counter	CtBP-E1A inh	p53 reactivator	Six1-Eya2 blk
Cc1ccc(C(=O)NC(=S)Nc2c(C)ccc3nsnc23)cc1	10µM*	?	-1	-5%	-7
Cc1ccc(S(=O)(=O)c2c(C)cc(C)nc2Oc2cccc(C(F)(F)F)c2)cc1	-22%	-8%	24	-3%	23
COCC(=O)N1CCC2(CCN(Cc3nccs3)CC2)CC1	1%	7%	/	/	/
Oc1ccc(/C=N/NC(=S)N2CCOCC2)cc1	1.1µM*	?	-8	-1%	-16
O=C(NC(NCc1ccccn1)(C(F)(F)F)C(F)(F)F)c1ccco1	10µM*	-15%	?	5%	-73*
OCCN1CCN(Cc2cc(Br)cc(Br)c2O)CC1	0%	7%	27	-4%	17
CCCC(=O)Nc1ccc(-c2nc3cc(C)ccc3o2)cc1	4µM*	2.8µM*	0	?	-2
CC1(C(=O)Nc2cccc(Oc3ccccc3)c2)Cc2c(-c3ccc4c(c3)OCO4)ccnc2O1 (stereo unspecified)	/	/	-9	/	-7
CCOc1ccc(OCCNC(=O)C(NC(=O)c2c(F)cccc2F)C(C)C)cc1 (stereo unspecified)	/	/	-3	-1%	10
O=C(NN=C1CCCC1)c1ccc(O)cc1O	7.9µM*	11µM*	-12	8%	-15
Cc1cc(Cl)ccc1OCC(=O)NNC(=O)c1cnccn1	7.1µM*	?	-8	2%	-10
Cc1ccc(Cn2c(N/N=C/c3ccncc3)nc3c2c(=O)n(C)c(=O)n3C)cc1	-44%	10µM*	1	-2%	-11
CCn1nnc(NC(=O)COc2ccc([N+](=O)[O-])cc2)n1	0%	1%	7	4%	6
COc1ccccc1NC(=S)NCC1CCCO1 (stereo unspecified)	?	?	-21	5%	4
COCc1nnc(NC(=O)c2ccc(S(=O)(=O)N3CCOCC3)cc2)o1	11µM*	20µM*	-18	-17%	?
CC(NC(=S)Nc1cccc(F)c1)C(c1cccs1)N1CCOCC1 (stereo unspecified)	8.9µM*	?	-2	1%	3
Cc1nnsc1C(=O)NC1CCCc2c1cnn2-c1ccc(C(C)(C)C)cc1 (stereo unspecified)	-37%	6.3µM*	7	3%	-1
O=C1S/C(=C/c2ccc(N3CCOCC3)o2)C(=O)N1Cc1ccc(F)cc1	24%	-15%	-6	-2%	7
COc1ccccc1NC(=O)CSC1CC(=O)N(c2ccc3c(c2)OCO3)C1=O (stereo unspecified)	5.6µM*	5µM*	5	-4%	-3
Cc1[nH]c2ccccc2c1/C=N/Nc1nc(Nc2ccc(F)cc2)nc(N2CCOCC2)n1	2.5µM*	5.6µM*	0	3%	16
CC(C)(C)c1ccc(C(=O)O/N=C(\N)c2ccccn2)cc1	0.16µM*	5µM*	-1	-7%	6
CCCCC1C(=O)N(c2ccccc2)N(c2ccc(O)cc2)C1=O (stereo unspecified)	4.5µM*	5.6µM*	1	-18%	-2
CN(C)c1ccc(/C=C(/NC(=O)c2ccccc2)C(=O)N2CCCC2)cc1	13%	5%	-12	-3%	-1
CCS(=O)(=O)c1ccc2c(c1)N(S(C)(=O)=O)CC(C(=O)NC1CC1)O2 (stereo unspecified)	6%	2%	2	7%	0
CN1CCN(c2ncc3nc(-c4ccccc4)c(=O)n(Cc4cccs4)c3n2)CC1	-4%	-1%	/	/	/
